Most compounds without a hit are left out; they make up all but 19% or so of the library.
DT40 TDP1 no CPT – qHTS for Inhibitors of human tyrosyl-DNA phosphodiesterase 1 (TDP1): qHTS in cells in absence of CPT; DT40 Tdp1-/- hTDP1 cells, no CPT, ATP luminescence, 48 h; Potency, µM (titrated, usually from 46.2 µM), for inactives: at the highest dose activity change, negative = growth inhibition, actives largely listed as inhibitors; 420,000 compounds, 15% hits; AID 686978, 2013; further: potency means the concentration at half of the fitted maximal effect; on the % scale 0 is the no-effect control and ±100 the full control effect; nearly all actives have a fitted effect of over 55% in size
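Readout: luminescence from CellTiter-Glo after 30 min in the dark at RT. Cells: DT40 Tdp1-/- with stable hTDP1, 400/well. Exposure: compounds alone, ≥48 hr, 37 °C.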
TDP1 block – inhibitors of human tyrosyl-DNA phosphodiesterase TDP1. Q9NUW8. recombinant TDP1, AlphaScreen DNA substrate cleavage. Potency, µM (highest dose often 130 µM), inactives show at the highest dose activity change, negative = inhibition, hits mostly inhibitors. 350,000 compounds, 0.28% hits. AID 485290; further: potency means the concentration at half of the fitted maximal effect; on the % scale 0 is the no-effect control and ±100 the full control effect; nearly all actives have a fitted effect of over 40% in size
Target sequence (Q9NUW8 whole entry, looked up): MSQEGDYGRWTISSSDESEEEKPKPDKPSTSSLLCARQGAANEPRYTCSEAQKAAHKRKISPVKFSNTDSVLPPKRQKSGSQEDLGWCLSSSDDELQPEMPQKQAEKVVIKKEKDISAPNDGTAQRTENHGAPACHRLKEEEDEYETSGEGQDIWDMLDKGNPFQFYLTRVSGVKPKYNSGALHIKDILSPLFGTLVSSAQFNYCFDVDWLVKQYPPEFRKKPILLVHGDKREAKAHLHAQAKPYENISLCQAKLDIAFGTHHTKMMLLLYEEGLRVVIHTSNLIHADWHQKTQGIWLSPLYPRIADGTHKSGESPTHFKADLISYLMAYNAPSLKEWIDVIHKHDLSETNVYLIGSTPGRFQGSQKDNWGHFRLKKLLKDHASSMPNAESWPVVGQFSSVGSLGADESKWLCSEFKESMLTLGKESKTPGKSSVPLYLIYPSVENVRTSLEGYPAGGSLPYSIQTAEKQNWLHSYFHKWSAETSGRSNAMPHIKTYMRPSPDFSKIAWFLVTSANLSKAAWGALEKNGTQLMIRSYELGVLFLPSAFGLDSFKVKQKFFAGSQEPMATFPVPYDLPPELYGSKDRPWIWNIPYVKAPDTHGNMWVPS
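Recombinant E. coli-expressed Tdp1 (1 nM) preincubated with compound 15 min at RT, then 5'-biotin/3'-phosphotyrosine-FITC DNA substrate (15 nM) added for 5 min. AlphaScreen beads (10 ug/ml) added, 10 min RT; tyrosine-FITC cleavage read as signal loss.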
DT40 TDP1 CPT – growth inhibition of DT40 Tdp1-/-;hTDP1 cells with camptothecin (screen for TDP1 inhibitors) | chicken DT40 Tdp1-/-;hTDP1 cells + 20 nM CPT, ATP luminescence, 48 h | Potency, µM (series often up to 46.2 µM), for the others: top-dose activity change, negative = growth inhibition, usual class: inhibitors | 420,000 compounds, 12% hits; further: potency means the concentration at half of the fitted maximal effect; on the % scale 0 is the no-effect control and ±100 the full control effect; nearly all actives have a fitted effect of over 55% in size
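Chicken DT40 Tdp1-/- cells complemented with human TDP1, 400 cells/well, exposed to compounds plus 20 nM camptothecin for at least 48 h at 37 C; viability read as ATP content by CellTiter-Glo luminescence.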
IL1B secr inh – inflammasome signaling inhibition, IL-1 beta readout; THP-1 LPS/ATP IL-1B secretion, AlphaLISA, 16 h; active compounds read low; activity change, % at 57.5 µM; 360,000 compounds, 4.7% hits; in the data active means activity change below about -50%; inconclusive means mostly about -30% to -49%; further: on the % scale 0 is the no-effect control and ±100 the full control effect
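THP-1 cells pretreated 1 hr with compounds (up to 57.5 uM final), then stimulated with LPS (250 ng/mL final) plus ATP (1.25 mM final); secreted IL-1B measured by AlphaLISA after 16 hr, decreased signal indicating inhibition.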
HepG2 tox – kills HepG2 cells in TGF-b inhibitor counter-screen | HepG2 CAGA-GFP viability, ATP luminescence, 18 h | Potency, µM (doses to about 46.1 µM), for inactives: at the highest dose activity change, negative = cytotoxicity, usual class: cytotoxic | 410,000 compounds, 0.76% hits; further: potency means the concentration at half of the fitted maximal effect
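HepG2 CAGA-GFP cells (1000/well, DMEM with 1% FBS) received compound, then TGF-beta at 500 pg/mL final, and were incubated 18 hours at 37 degrees C. Viability was read by CellTiter-Glo luminescence. Media-only wells were set as complete cell-killing and DMSO as no toxicity.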
TGFb inhibitor – blocks TGF-b signaling. 410,000 compounds, 1.2% hits. Potency, µM (series often up to 46.1 µM), for inactives: at the top dose activity, negative = inhibition, actives largely listed as inhibitors. HepG2 CAGA-GFP TGF-b/SMAD3 reporter, GFP fluorescence, 18 h; TGF-beta stimulated, 500 pg/mL final; further: potency means the concentration at half of the fitted maximal effect; on the % scale 0 is the no-effect control and ±100 the full control effect; nearly all actives have a fitted effect of over 65% in size
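Per well, imaged GFP fluorescence of HEPG2 CAGA-GFP cells gives the signal; cells get compound, then TGF-beta (500 pg/mL final), 18 h at 37 degrees C; %Activity versus -TGF-beta and +DMSO controls.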
An asterisk follows results filed as active; [ ] = another dose, or the depositor's remark. Unless noted, the call rests on the fitted dose curve; in most records, active means well fitted curve in the direction sought with a large enough effect; inconclusive means small, poorly fitted or top-dose-only effect, or another doubt; inactive means no such curve, though single readings can be large; an effect the other way counts as inactive or inconclusive.

Screening O=C(c1ccc(N2CCCC2)c([N+](=O)[O-])c1)N1CCc2ccccc2C1 returned DT40 TDP1 no CPT 29µM*, TDP1 block 0%, DT40 TDP1 CPT 16µM*, IL1B secr inh inconclusive, HepG2 tox 0% and TGFb inhibitor -21%.
`CCOc1ccc2nc(N3CCCC(C(=O)NCc4ccc(C)cc4)C3)sc2c1` (centres undefined) gave DT40 TDP1 no CPT inconclusive, TDP1 block 4%, DT40 TDP1 CPT inconclusive, HepG2 tox 0% and TGFb inhibitor 3%.
`CCCCCCCCCCCCCCCC(N)=O` gave TDP1 block 7%.
For O=C(/C=C/c1ccccc1[N+](=O)[O-])c1ccc(F)cc1 the results were DT40 TDP1 no CPT 18µM*, TDP1 block 0%, DT40 TDP1 CPT 13µM*, IL1B secr inh inconclusive, HepG2 tox -7% and TGFb inhibitor -9%.
CC1CCc2onc(C(=O)N3CCN(c4ccc(Cl)cc4)CC3)c2C1 (centres undefined) was read as DT40 TDP1 no CPT -64%, TDP1 block 6%, DT40 TDP1 CPT inconclusive, HepG2 tox -5% and TGFb inhibitor -13%.
`O=C(CN1C(=O)NC2(CCCC2)C1=O)Nc1ccccc1C(F)(F)F` gave DT40 TDP1 no CPT -9%, DT40 TDP1 CPT 5%, IL1B secr inh -6, HepG2 tox 4% and TGFb inhibitor -2%.
Screening COc1ccc(-c2ccc(C3C(C#N)=C(N)Oc4n[nH]c(C)c43)o2)cc1 (centres undefined) returned DT40 TDP1 no CPT 21µM*, TDP1 block 6%, DT40 TDP1 CPT 21µM*, IL1B secr inh -3, HepG2 tox -38% and TGFb inhibitor inconclusive.
Screening CCOc1ccc(CNCc2c(C(=O)O)n(Cc3ccccc3C)c3cc(OC)ccc23)cc1OC returned DT40 TDP1 no CPT 1µM*, TDP1 block 3%, DT40 TDP1 CPT 0.65µM*, HepG2 tox -12% and TGFb inhibitor inconclusive.
Screening CCC(=O)c1ccc(OCC(=O)OCC(=O)NC2CCCCCCC2)cc1 returned DT40 TDP1 no CPT 4%, TDP1 block 1%, DT40 TDP1 CPT -2%, IL1B secr inh 2, HepG2 tox 3% and TGFb inhibitor -4%.
Oc1ccc(C2C[C@H]3CC[C@@H]2C3)cc1O (some centres undefined) was read as DT40 TDP1 no CPT inconclusive, DT40 TDP1 CPT 12µM*, IL1B secr inh -23, HepG2 tox -2% and TGFb inhibitor -26%.
Screening COc1cc2c(cc1OC)-c1cc(Nc3ccc(F)cc3)nc(=O)n1CC2 returned DT40 TDP1 no CPT inconclusive, DT40 TDP1 CPT inconclusive, IL1B secr inh -51*, HepG2 tox -2% and TGFb inhibitor -14%.
For Cc1ccc(NC(=O)NC(=O)COc2ccccc2C(N)=O)c(C)c1 the results were DT40 TDP1 no CPT 22%, TDP1 block -6%, DT40 TDP1 CPT 9%, IL1B secr inh 0, HepG2 tox 4% and TGFb inhibitor 5%.
CCN(CC)S(=O)(=O)c1cc(NC(=O)CCCOc2ccc(C(C)=O)cc2)ccc1C was read as DT40 TDP1 no CPT 18µM*, TDP1 block 0%, DT40 TDP1 CPT inconclusive, IL1B secr inh -2, HepG2 tox -7% and TGFb inhibitor 0%.
For Cc1cc(N2CCOCC2)c2c(N)c(Br)cc(C)c2n1 the results were DT40 TDP1 no CPT 3.3µM*, TDP1 block 12%, DT40 TDP1 CPT inconclusive, IL1B secr inh inconclusive, HepG2 tox -1% and TGFb inhibitor 0%.
`COc1ccc(-n2c(C)cc(/C=N/Nc3nnc(C)n3N)c2C)cc1` gave DT40 TDP1 no CPT 16µM*, TDP1 block 6%, DT40 TDP1 CPT 23µM*, IL1B secr inh -81*, HepG2 tox 5µM* and TGFb inhibitor 3.5µM*.
For O=C(Nc1nc(-c2cc(F)ccc2F)cs1)C1=NN(c2ccccc2)C(=O)CC1 the results were DT40 TDP1 no CPT inconclusive, TDP1 block -3%, DT40 TDP1 CPT inconclusive, IL1B secr inh 67, HepG2 tox -15% and TGFb inhibitor -2%.
N#Cc1ccccc1/C=N/Nc1nc(-c2ccccc2)c2cc(Br)ccc2n1 was read as DT40 TDP1 no CPT inconclusive, TDP1 block 2%, DT40 TDP1 CPT inconclusive, IL1B secr inh inconclusive, HepG2 tox -10% and TGFb inhibitor 1%.
Screening CC(=O)O[C@@]12CO[C@@H]1C[C@H](O)[C@@]1(C)C(=O)[C@H](O)C3=C(C)[C@@H](OC(=O)[C@H](O)[C@@H](NC(=O)OC(C)(C)C)c4ccccc4)C[C@](O)([C@@H](OC(=O)c4ccccc4)[C@H]21)C3(C)C returned TDP1 block 9%.
Screening CSCCC(c1nc2ccccc2[nH]1)n1c(C)nc2ccccc21 (centres undefined) returned DT40 TDP1 no CPT -5%, DT40 TDP1 CPT 1% and IL1B secr inh 9.
Screening CC(N)(COP(=O)(O)O)C(=O)O (centres undefined) returned DT40 TDP1 no CPT -8%, TDP1 block 0% and DT40 TDP1 CPT -18%.
`CC1CCN(c2nc3c(c(=O)n(C)c(=O)n3C)n2CCSc2ncccn2)CC1` gave DT40 TDP1 no CPT inconclusive, TDP1 block 3%, DT40 TDP1 CPT inconclusive, IL1B secr inh 20, HepG2 tox -12% and TGFb inhibitor 6%.
Screening CCOc1ccc2oc(=O)cc(CN3CCN(c4ccc(Cl)cc4)CC3)c2c1 returned DT40 TDP1 no CPT 26µM*, TDP1 block 9%, DT40 TDP1 CPT 23µM*, HepG2 tox -6% and TGFb inhibitor inconclusive.
`Cc1ccc(-n2ncc3c(=O)n(-c4ccc(C)c(C)c4)c(C)nc32)cc1` gave DT40 TDP1 no CPT 18µM*, TDP1 block 0%, DT40 TDP1 CPT inconclusive, IL1B secr inh 0, HepG2 tox -8% and TGFb inhibitor 2%.

Screens deposited in PubChem BioAssay by National Center for Advancing Translational Sciences (NCATS).
